Results reported in ChEMBL document CHEMBL1157539, “Thousands of chemical starting points for antimalarial lead identification” (Nature, 2010).

System: Plasmodium falciparum
Experiment: GSK_TCMDC: Inhibition of Plasmodium falciparum 3D7 in whole red blood cells, using parasite LDH activity as an index of growth. Test compounds present at 2uM
Format: functional

Structure (SMILES)	Inhibition [%]
CCN1CCC(N(Cc2ccc(-c3ccc(C(F)(F)F)cc3)cc2)C(=O)Cn2c(CCc3cccc(F)c3F)cc(=O)c3cn(C)nc32)CC1.O=C(O)C(O)C(O)C(=O)O	95
CC(C)Cn1c(Sc2ccc(C#N)c([N+](=O)[O-])c2)nnc1-c1cccc(Cl)c1	98
O=[N+]([O-])c1cccc(C=NNc2nc(=Nc3ccccc3)[nH]c(=Nc3ccccc3)[nH]2)c1	99
Cc1cc(=NN=Cc2ccccc2F)c2ccccc2[nH]1	100
O=C(CNC(=O)c1ccc(O)cc1)Nc1ccc(-c2cccc(-c3nc4cc(C(F)(F)F)ccc4[nH]3)c2)cc1	92
Br.CCCC1N=C(N)N=C(N)N1c1ccc(C)c(C)c1 (centres undefined)	95
CC(C)C[C@@H](C(=O)Nc1ccc(Cc2ccc(NC(=O)[C@H](CC(C)C)N(C)C(=O)OC(C)(C)C)cc2)cc1)N(C)C(=O)OC(C)(C)C	92
COc1ccc(-c2ccc(NC(=O)c3cccc(Cl)c3)cc2)cc1CN1CCCC1.O=C(O)C(F)(F)F	100
OC(CNCCc1ccccc1)Cn1c2ccc(Cl)cc2c2cc(Cl)ccc21 (centres undefined)	98
Fc1ccc(Nc2ccnc3cc(-c4cccc(CN5CCCCC5)c4)ccc23)c(Cl)c1	91
Br.CCCCCCn1c2c(c(=N)c3c1CCC3)CCC2	97
COc1ccc(-c2nonc2NC(=O)c2cccc(Cl)c2)cc1OC	98
COc1cc(CN=C(S)NN=C(C)c2ccccn2)cc(OC)c1OC	99
COc1ccc2nccc([C@@H](O)CN3CCC(NCc4cc5c(F)ccc(F)c5[nH]4)CC3)c2n1.CS(=O)(=O)O	100
